NS3h inh CB: hepatitis C NS3 helicase inhibition, primary screen | inhibition, % at 100 µM | 16,000 tested, 1.6% active | AID 687043 | NS3h Cy5-dT15 DNA binding, fluorescence polarization;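 active = inhibition above the average over every tested compound plus 3 SD, cut at about 40% in these data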
Cy5 interf NS3h: Cy5 fluorescence interference, HCV helicase counter-screen | Cy5-dT15 DNA with NS3h; actives lie on both sides; signal over control mean, under 1 quenches | fluorescence interference ratio at 100 µM | 16,000 tested, 6% active;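 active = compound fluorescence over control fluorescence at most 0.8, a quencher, or at least a set upper limit, an enhancer; inactive = ratio between 0.8 and the set upper limit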
Active calls of the source: *. A selection: hits, their analogues and other compounds. The true share with any hit is near 6.8%.

SMILES	NS3h inh CB	Cy5 interf NS3h
COc1ccccc1NC(=O)/C(=C/c1ccccc1)c1ccccc1	1.2	1.07
O=C1c2ccc(-c3nc4ccccc4c(=O)o3)cc2C(=O)N1c1c[nH]c(=O)[nH]c1=O	41.3*	0.997
CCOC(=O)COc1ccc(/C=C2\C(=O)NN(c3ccc(Cl)c(Cl)c3)C2=O)cc1OC	17.7	0.802*
CCOC(=O)c1ccc(NS(=O)(=O)c2cccs2)cc1	-0.7	0.991
O=C(O)c1cccc(-c2ccc(/C=C3\SC(=O)N(c4ccc(Cl)cc4)C3=O)o2)c1	18.6	0.765*
O=C1C(Nc2ccccc2)=CC(c2ccccc2Cl)N1c1ccccc1 (configuration not stated)	8.8	0.995
Clc1cccc(Nc2nc3c(s2)CCCC3)c1	16.4	0.757*
COC(=O)C1=C(O)/C(=C\c2cccc(Br)c2)N=C1C	3.6	0.981
CCSc1nc2c(C)c(O)c(C)cc2[nH]1	-2.5	1.07
COc1ccc(N(CC(=O)Nc2ccc(C)cc2C)S(=O)(=O)c2ccc(C)cc2)cc1	12.7	0.983
COc1ccc(C(=O)OCCCN2C(=O)c3ccccc3C2=O)cc1	8.7	0.616*
CCc1ccc(N2NC(=O)CC2=O)cc1	10.5	0.734*
CC(=O)Nc1cc(-c2ccc(Cl)cc2)[nH]n1	6.8	0.669*
C/C(=N\N=C1/c2ccccc2C(=O)C1C(=O)C(c1ccccc1)c1ccccc1)c1cccs1 (configuration not stated)	4.0	0.684*
O=C(NCC1CC2CC1C1CC21)c1ccc(F)cc1 (configuration not stated)	6.7	1.05
COc1cc(/C=C2\C(=O)NN(c3ccccc3)C2=O)ccc1OCC(=O)O	10.9	1.06
O=C(Nc1c(F)cc(F)cc1Br)c1nc2nc(-c3ccccc3)cc(C(F)(F)F)n2n1	13.3	0.71*
O=C(Nc1cccc(Cl)c1)Nc1nnc(Cc2ccc(Cl)cc2Cl)s1	-1.6	1.08
CCCCNC(=O)/C(=C/c1ccc(Cl)cc1)NC(=O)c1ccc(OC)cc1	14.2	0.967
CCOc1ccc2c(CC)cc(=O)oc2c1	-0.6	1.08
COc1ccc(S(=O)(=O)Oc2ccccc2)cc1	5.1	1.02
N/N=C1\NC(=O)C(Cc2cccc([N+](=O)[O-])c2)S1 (configuration not stated)	9.9	1.06
O=C(Nc1cccnc1)c1cccc(Cl)c1Cl	13.2	0.72*
CCOC(=O)c1c(NC(=O)c2cc3n(n2)C(C(F)(F)F)CC(c2ccco2)N3)sc(C)c1C (configuration not stated)	5.8	0.746*
O=C(CCCC(=O)OCC(F)(F)C(F)F)Nc1ccc(NC(=O)CCCC(=O)OCC(F)(F)C(F)F)cc1	3.1	0.624*
SMILES	NS3h inh CB	Cy5 interf NS3h
COc1cc(CN2CCN(Cc3ccc(Cl)cc3)CC2)cc(OC)c1	-2.8	1.03
COc1ccc(CNC(=O)C(=O)Nc2ccccc2C)cc1	4.0	1.05
COc1ccc(C(=O)CSc2nnc(Sc3nc4ccccc4[nH]3)o2)cc1	9.6	0.538*
O=C1NC(=O)C(=Cc2ccccc2OCc2ccc(F)cc2)C(=O)N1	28.2	1.03
CCCCOc1ccc(NC(=O)c2cc3cc(Br)ccc3oc2=O)cc1	-4.6	1.01
C=CCN1C(=O)/C(=C\c2ccc(OCc3cccc4ccccc34)cc2)SC1=S	4.4	1.14
O=C(CCN1C(=O)S/C(=C\c2ccccc2)C1=O)Nc1ccccc1	1.5	1.02
COc1ccc2c(-c3ccccc3)cc(=O)[nH]c2c1	2.0	0.984
N#Cc1ccccc1NC(=O)NS(=O)(=O)c1ccccc1Cl	-1.3	0.991
O=C(/C=C\Nc1ccc(Br)cn1)c1ccc(Cl)cc1	-1.4	0.948
CCOc1ccc(NC(=S)NC(=O)c2ccc(F)cc2)c([N+](=O)[O-])c1	19.1	0.93
CC(=O)CC(C)(C)Nc1ccccc1	5.9	0.745*
CS(=O)(=O)N(CC(=O)Nc1ccc(Oc2ccccc2)cc1)c1ccccc1Cl	5.3	0.972
O=C(Cc1ccc(Cl)cc1)NNS(=O)(=O)c1ccccc1	9.1	1.07
COC(=O)c1ccccc1NC(=O)c1cnn2c(C(F)(F)F)cc(-c3ccccc3)nc12	-0.6	0.648*
N/C(=N/OC(=O)COc1ccc2ccccc2c1)c1cccc([N+](=O)[O-])c1	-9.5	0.985
COc1cc(Br)cc(/C=C2/SC(=S)N(CC(=O)O)C2=O)c1O	18.4	1.03
O=C(Nc1cccc(Cl)c1)Nc1nnc(/C=C/c2ccccc2Cl)s1	-14.8	0.997
CCc1ccccc1NC(=O)c1nn2c(c1Cl)NC(c1ccc(C)cc1)CC2C(F)(F)F (configuration not stated)	10.7	0.964
CCN(C(=O)c1ccccc1Cl)c1ccccc1	6.8	0.669*
COc1ccc(CC(=O)NCC2CCCO2)cc1OC (configuration not stated)	0.9	1.06
COc1ccc(-c2nnc(Nc3ccc(C)cc3)c3ccccc23)cc1	16.5	0.888
N/C(Cc1ccc(Cl)cc1)=N/OC(=O)c1ccc([N+](=O)[O-])cc1	-7.9	0.789*
CN1CCN(Cc2c(O)ccc3cc(-c4nc5ccccc5s4)c(=O)oc23)CC1	3.3	1.02
COc1ccc(/C=c2\sc3nc(-c4ccc(Cl)cc4Cl)nn3c2=O)cc1	8.5	0.979
SMILES	NS3h inh CB	Cy5 interf NS3h
O=c1oc(-c2cccnc2)nc2ccccc12	3.1	0.998
COc1ccc(CCNC(=O)C(=O)NCCCOC(C)C)cc1	6.4	1.09
Cc1ccc(-n2nc(-c3ccccc3)c3c2C(=O)C=CC3=O)cc1	44.1*	0.916
O=C1/C(=C/c2ccc([N+](=O)[O-])cc2)NC(=S)N1c1ccccc1	7.7	0.894
Cc1ccc(CNC(=O)C(=O)NCc2ccncc2)cc1	-4.0	1.04
CCOC(=O)c1sc(NC(=O)c2ccc(OCC)c(Cl)c2)nc1C	56.9*	0.927
COc1ccc(NC(=O)/C(C#N)=C/c2ccc(-c3cc([N+](=O)[O-])ccc3C)o2)cc1	-3.9	0.914
CC(=O)Oc1ccc(-c2cccc(C(=O)N3CCOCC3)c2)cc1	4.3	1.05
O=C(N/N=C/c1ccc(Cl)cc1Cl)c1cncc(Br)c1	5.1	1.02
Cc1ccc(C)n1-c1cccc2cccnc12	-87.4	0.0702*
Cc1ccccc1-c1nc2ccccc2c(=O)n1/N=C\c1ccc([N+](=O)[O-])cc1	12.4	0.942
O=C1N/C(=N\N=C/c2ccccc2)SC1Cc1ccccc1Cl (configuration not stated)	6.5	0.996
COc1ccc(/C=N\NC(=O)/C(=C\c2ccc3c(c2)OCO3)NC(=O)c2ccccc2)cc1O	11.7	1.05
COc1cccc(NC(=O)/C(=C/c2ccc(C)o2)NC(=O)c2ccccc2)c1	15.0	0.711*
CCOc1ccc(N/C=C\C(=O)c2ccc3c(c2)OCO3)c([N+](=O)[O-])c1	29.3	1.03
C=CCCCC(=O)Nc1ccc(Cl)cc1Cl	10.5	0.966
CCCC(C)NC(=O)c1ccc(Cl)cc1Cl (configuration not stated)	-1.0	1.05
COc1ccc(C2CC(O)C(C)C(c3ccc(OC)cc3)N2)cc1 (configuration not stated)	15.9	0.726*

Screening results from PubChem.
